High-throughput results deposited in PubChem BioAssay by several laboratories.
Only some compounds are listed: those with a hit (about 2.9% of all), similar ones and a draw of the others.
LMP1 NFkB inh: EBV LMP1-driven NF-kappaB luciferase reporter inhibitors, primary screen, cell-based, luminescence, single point | inhibition, % at 12.5 µM | AID 504558, 2011 | LMP1-induced NF-kappaB luciferase reporter cells | hit rate 0.69% among 350,000; in the data active = inhibition above about 41%; inconclusive = no clear call, values can overlap the other calls
Shn3 3UTR inh: reduction of Shn3 3'UTR firefly luciferase signal, primary screen, Schnurri-3 inhibitor project, cell-based, Clone20 osteoblasts, set 2; inhibition, % at 12.5 µM; AID 588674, 2011; hit rate 0.52% among 360,000; Clone20 osteoblast Shn3 3'UTR firefly luciferase, 24 h;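 active = mean inhibition of at least 75% with every replicate also reaching 75%; inconclusive = mean inhibition at least 75% but some replicate below; inactive = mean inhibition below 75%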
MITF TRPM1 inh: inhibitors of MITF-dependent TRPM1 promoter reporter, primary screen, cell-based, SK-MEL-5, single point, luciferase. SK-MEL-5 TRPM1 promoter luciferase, 24 h. inhibition, % at 12.5 µM. hit rate 0.83% among 330,000. AID 488899, 2010;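 active = mean inhibition across replicates of 60% or more, whatever share of single replicates reaches that level; inconclusive = some that reach 60%, reason not given; inactive = mean inhibition across replicates below 60%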
KKLEB tox: cytotoxicity in KKLEB CF airway cells, primary screen, cytotoxicity control for CF NF-kB inhibitor project, cell-based, uHTS, fluorescence assay plates; hit rate 0.36% among 360,000; KKLEB CF airway cells viability, ATPlite luminescence, overnight; hits give low values; cells stimulated with P. aeruginosa culture filtrate; activity change (cytotoxicity), % at 5 µM; AID 602141, 2011;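 active = corrected activity change at or below -50% at 5 µM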
CF NFkB inh: inhibitors of PAF-induced NF-kB signaling, primary screen, cell-based, GFP fluorescence, uHTS. inhibition, % at 5 µM. hit rate 0.86% among 360,000. KKLEB NF-kB-GFP reporter, GFP fluorescence overnight. AID 588850, 2011;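 active = at least 50% inhibition at 5 µM, scaled per plate between neutral and stimulator controls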;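 note: PAF is a Pseudomonas aeruginosa culture filtrate used as stimulus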
Peg3 prom inh: Peg3 promoter-driven luciferase inhibitors, primary screen, cell-based, HeLa, luciferase luminescence; HeLa PEG-Prom luciferase reporter, overnight; hit rate 1.7% among 360,000; inhibition, % at 20 µM;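 active = inhibition of at least 50% at 20 µM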
Of the large screens only hits and unclear results are named; the others gave an inactive call.

CNS(=O)(=O)c1ccc(CNC[C@H]2O[C@@H](n3cnc4c(=O)[nH]c(N)nc43)[C@H](O)[C@@H]2O)cc1	none (no result: LMP1 NFkB inh, MITF TRPM1 inh)
C=CS(=O)(=O)N(Cc1ccc(Cl)c(Cl)c1)C[C@@H](O)CO	Peg3 prom inh 69
CN(C)CCCN(C(=O)c1cc(-c2cccs2)nc2ccccc12)c1nc2c(F)cccc2s1	Peg3 prom inh 71
COc1ccc(CNCC(O)COc2cccc3c2OC(C)(C)C3)cc1 (centres undefined)	Shn3 3UTR inh 91.1
Cc1[nH]c2ccccc2c1CCNC(=O)c1ccc2c(c1[N+](=O)[O-])C(=O)c1ccccc1C2=O	Peg3 prom inh 101
Cc1c(NC(=O)CSc2nnc(C(C)N(C)C)n2-c2ccccc2)c(=O)n(-c2ccccc2)n1C (centres undefined)	none (no result: MITF TRPM1 inh)
Cc1ccccc1CC(=O)N1CCC(CCC(=O)NC2CC2)CC1	none (no result: MITF TRPM1 inh)
O=C(NN=Cc1ccc2c(c1)CCN2)c1cccs1	none (no result: MITF TRPM1 inh)
COc1cc2nc(Nc3ccc(F)cc3)nc(N)c2cc1OC	none
Cc1c(N=Cc2cc(Br)cc(Br)c2O)cccc1C(=O)O	LMP1 NFkB inh 68
CCN(CCNCC(O)COc1ccccc1C(C)C)c1cccc(C)c1 (centres undefined)	Peg3 prom inh 93.4
C(=C\c1sc(Nc2ccccc2)n[n+]1-c1ccccc1)/c1ccccc1	MITF TRPM1 inh 79, Peg3 prom inh 101
CCCC(=O)N(C1CC(C)C(C#N)(C#N)C1(C#N)C#N)N(C)C (centres undefined)	Shn3 3UTR inh 96.6, MITF TRPM1 inh 82.8, Peg3 prom inh 107.3
COc1ccc(C2=Nn3c(nnc3-c3ccccc3F)SC2)cc1OCC1CC1	Peg3 prom inh 53
Cc1ccc(NC(=O)COC(=O)Cc2c[nH]c3ccccc23)cc1	none (no result: MITF TRPM1 inh)
C=C1CCC[C@]2(C)C[C@H]3OC(=O)C(CNC(C)CC)[C@H]3CC12 (some centres undefined)	none
O=C(CCCN1C(=O)/C(=C/c2cccc(Br)c2)SC1=S)Nc1ccccn1	Peg3 prom inh 62
CCOC(=O)C1(C)CCN1C(=O)c1cc(C)oc1C (centres undefined)	none (no result: LMP1 NFkB inh, MITF TRPM1 inh)
CN(C)c1ncnc2c1C(c1ccccc1)C(C)(C)O2 (centres undefined)	Shn3 3UTR inh 96.4
COc1cc(-c2cnc3c(NC(C)=O)cc(-c4ccccc4CN(C)C)cn23)cc(OC)c1OC	none (no result: LMP1 NFkB inh, MITF TRPM1 inh)
C[C@@H]1CN([C@@H](C)CO)S(=O)(=O)c2ccc(Br)cc2O[C@H]1CN(C)C(=O)c1ccncc1	none (no result: MITF TRPM1 inh)
Oc1c(Cl)cc(Cl)cc1/C=N/Nc1ncc(Br)cn1	LMP1 NFkB inh inconclusive, Shn3 3UTR inh 90, MITF TRPM1 inh 66
COc1ccc(S(=O)(=O)Nc2ccccc2OC)cc1NC(=O)c1cc2ccccc2oc1=O	KKLEB tox -54.9, CF NFkB inh 58.1
NC(=O)Cc1ccc(OCc2nn[nH]n2)cc1	none (no result: MITF TRPM1 inh)
COc1ccc(-c2csc(N(Cc3ccccc3)C(=O)COc3ccc(Cl)cc3)n2)cc1	Peg3 prom inh 70
O=C1COC(c2ccccc2O)=NN1CCCl	none (no result: MITF TRPM1 inh)
COc1ccc(COc2ccsc2C(=O)Nc2ccc(Cl)c(Cl)c2)cc1	KKLEB tox -66
CN(C)Cc1ccc(-c2nc3cccc4c3n2CCNC4=O)cc1	Peg3 prom inh 58
O=C(O)c1cc(N/N=C/c2ccc3c(c2)OCCO3)ccc1Cl	LMP1 NFkB inh 45.3, MITF TRPM1 inh 82.4
COCCNC(=O)C1(C)CCN(C(=O)c2cc(C)nn2C(C)(C)C)C1 (centres undefined)	none (no result: LMP1 NFkB inh, MITF TRPM1 inh)
Cc1ccc(C)c(N=Nc2ccc(O)c3ncccc23)c1	LMP1 NFkB inh 61, Shn3 3UTR inh 86, MITF TRPM1 inh 64
CS(=O)(=O)Nc1ccc2c(c1)[C@H]1C[C@H](CC(=O)NCc3ccccc3)O[C@H](CO)[C@H]1O2	none (no result: MITF TRPM1 inh)
CCCCCCN1C[C@@H](n2cc(-c3ccc(F)cc3)nn2)[C@H](O)C[C@@H]1c1ccc(OC)cc1	Peg3 prom inh 61 (no result: MITF TRPM1 inh)
Cc1ccc2cc(CNC[C@H]3O[C@@H](n4cc(C)c(=O)[nH]c4=O)C[C@@H]3O)c(N3CCOCC3)nc2c1	none (no result: MITF TRPM1 inh)
COc1ccccc1N1CCN(c2ccc(-c3ccccc3)nn2)CC1	LMP1 NFkB inh 70
COc1ccc(-c2cc3c(c4c2ccn4C)C2CCC3C2)cc1OC (centres undefined)	none (no result: LMP1 NFkB inh, MITF TRPM1 inh)
CC1(C)CC(=O)C2=C(C1)OC1=C(C(=O)CC(C)(C)C1)C2c1cc([N+](=O)[O-])cc([N+](=O)[O-])c1O	none
CCOc1ccc(C2=Nn3c(nnc3-c3ccccn3)SC2)cc1	none
Cc1cc([N+](=O)[O-])ccc1NC(=O)CN1CCN(Cc2ccccc2)CC1	none
CN1CCN(C2=C(NS(=O)(=O)c3ccccc3)C(=O)c3ccccc3C2=O)CC1	MITF TRPM1 inh 78
O=S(=O)(c1ccccc1)c1nc(-c2ccccc2Cl)oc1NCCCN1CCOCC1	none
O=C(Nc1ccc(NC(=O)c2ccc3c(c2)OCCO3)cc1)c1ccccc1	Peg3 prom inh 100
COC(=O)/C(=C\c1ccc([N+](=O)[O-])o1)NC(=O)c1ccccc1	none
CN(C)CCCNC(=O)C[C@H]1C[C@H](C(=O)N2CCCCC2)[C@@]2(C)c3[nH]c4cc(-c5ccco5)ccc4c3CCN2C1=O	Peg3 prom inh 65
Cn1cnc([N+](=O)[O-])c1Cl	none
Cc1cscc(C)c1=S	none (no result: MITF TRPM1 inh)
N#CC1(NC(=O)CSc2nnc(C3CC3)n2N)CCCCC1	none (no result: MITF TRPM1 inh)
CC(C)n1c(CNC(=O)c2ccccc2F)nnc1SCC(=O)NC1CCCCC1	none
COCCNC(=O)C1(C)CCCN(C(=O)c2ccc(C#N)cc2)C1 (centres undefined)	none (no result: LMP1 NFkB inh, MITF TRPM1 inh)
CCc1nc2c(OCc3ccc(F)cc3)cccn2c1N(C)C(=O)COc1ccccc1	none (no result: LMP1 NFkB inh, MITF TRPM1 inh)
CN(C)CCCNC(=O)C[C@H]1C[C@H](C(=O)N2CCCCC2)[C@@]2(CCc3ccccc3)c3[nH]c4cc(-c5ccco5)ccc4c3CCN2C1=O	MITF TRPM1 inh 92, Peg3 prom inh 95
